Measurements taken from paper PMC11006913.
Residue numbers refer to the chain shown, from its start.

What was measured:
Assay in all cases: PBM; 200 nM protein, PBS
Settings in all cases: dsDNA, one strand shown
SIX6 [1] = target: T1, SIX6 (Homo sapiens, UniProt O95475 114-200, L167I)
T1 sequence: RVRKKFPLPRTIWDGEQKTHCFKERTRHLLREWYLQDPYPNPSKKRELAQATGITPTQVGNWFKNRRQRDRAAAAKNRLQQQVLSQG

SIX6 [2] = target: T2, SIX6 (Homo sapiens, UniProt O95475 114-200, L143V)
T2 sequence: T1 sequence with L30V, I54L

SIX6 [3] = target: T3, SIX6 (Homo sapiens, UniProt O95475 114-200, H141N)
T3 sequence: T1 sequence with H28N, I54L

SIX6 [4] = target: T4, SIX6 (Homo sapiens, UniProt O95475 114-200, T165P)
T4 sequence: T1 sequence with T52P, I54L

SIX6 [5] = target: T5, SIX6 (Homo sapiens, UniProt O95475 114-200, L167M)
T5 sequence: T1 sequence with I54M

SIX6 [6] = target: T6, SIX6 (Homo sapiens, UniProt O95475 114-200, L143M)
T6 sequence: T1 sequence with L30M, I54L

SIX6 [7] = target: T7, SIX6 (Homo sapiens, UniProt O95475 114-200, L143I)
T7 sequence: T1 sequence with L30I, I54L

SIX6 [8] = target: T8, SIX6 (Homo sapiens, UniProt O95475 114-200, T165G)
T8 sequence: T1 sequence with T52G, I54L

SIX6 [9] = target: T9, SIX6 (Homo sapiens, UniProt O95475 114-200, T139Q)
T9 sequence: T1 sequence with T26Q, I54L

SIX6 [10] = target: T10, SIX6 (Homo sapiens, UniProt O95475 114-200, T165A)
T10 sequence: T1 sequence with T52A, I54L

SIX6 [11] = target: T11, SIX6 (Homo sapiens, UniProt O95475 114-200, L167V)
T11 sequence: T1 sequence with I54V

SIX6 [12] = target: T12, SIX6 (Homo sapiens, UniProt O95475 114-200)
T12 sequence: T1 sequence with I54L

SIX6 [13] = target: T13, SIX6 (Homo sapiens, UniProt O95475 114-200, T165I)
T13 sequence: T1 sequence with T52I, I54L

NKX3-2 [14] = target: NKX3-2 (Homo sapiens, UniProt P78367 192-278, P234S)
NKX3-2 (Homo sapiens, UniProt P78367 192-278, P234S), sequence (P78367 192-278 P234S): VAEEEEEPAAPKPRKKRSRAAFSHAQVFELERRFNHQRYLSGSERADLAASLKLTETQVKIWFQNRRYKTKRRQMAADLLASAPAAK

NKX3-2 [15] = target: NKX3-2 (Homo sapiens, UniProt P78367 192-278)
NKX3-2 (Homo sapiens, UniProt P78367 192-278), sequence (P78367 192-278): as the sequence (P78367 192-278 P234S) above, with S43P counted along it

AAGGCCGC
binding signal (SIX6 [1]): 8.93 upbm affinity estimate (log intensity, higher = more binding, comparable within an allelic series)
binding signal (SIX6 [2]): 8.99 upbm affinity estimate (log intensity, higher = more binding, comparable within an allelic series)
binding signal (SIX6 [3]): 8.93 upbm affinity estimate (log intensity, higher = more binding, comparable within an allelic series)
binding signal (SIX6 [4]): 8.98 upbm affinity estimate (log intensity, higher = more binding, comparable within an allelic series)
binding signal (SIX6 [5]): 8.92 upbm affinity estimate (log intensity, higher = more binding, comparable within an allelic series)
binding signal (SIX6 [6]): 8.92 upbm affinity estimate (log intensity, higher = more binding, comparable within an allelic series)
binding signal (SIX6 [7]): 8.97 upbm affinity estimate (log intensity, higher = more binding, comparable within an allelic series)
binding signal (SIX6 [8]): 8.93 upbm affinity estimate (log intensity, higher = more binding, comparable within an allelic series)
binding signal (SIX6 [9]): 8.96 upbm affinity estimate (log intensity, higher = more binding, comparable within an allelic series)
binding signal (SIX6 [10]): 8.9 upbm affinity estimate (log intensity, higher = more binding, comparable within an allelic series)
binding signal (SIX6 [11]): 8.89 upbm affinity estimate (log intensity, higher = more binding, comparable within an allelic series)
binding signal (SIX6 [12]): 8.92 upbm affinity estimate (log intensity, higher = more binding, comparable within an allelic series)
binding signal (SIX6 [13]): 8.95 upbm affinity estimate (log intensity, higher = more binding, comparable within an allelic series)
binding signal (NKX3-2 [14]): 10.5 upbm affinity estimate (log intensity, higher = more binding, comparable within an allelic series)
binding signal (NKX3-2 [15]): 10.6 upbm affinity estimate (log intensity, higher = more binding, comparable within an allelic series)

CAGGGCGC
binding signal (SIX6 [1]): 9.09 upbm affinity estimate (log intensity, higher = more binding, comparable within an allelic series)
binding signal (SIX6 [2]): 8.83 upbm affinity estimate (log intensity, higher = more binding, comparable within an allelic series)
binding signal (SIX6 [3]): 9.07 upbm affinity estimate (log intensity, higher = more binding, comparable within an allelic series)
binding signal (SIX6 [4]): 9 upbm affinity estimate (log intensity, higher = more binding, comparable within an allelic series)
binding signal (SIX6 [5]): 8.98 upbm affinity estimate (log intensity, higher = more binding, comparable within an allelic series)
binding signal (SIX6 [6]): 9.04 upbm affinity estimate (log intensity, higher = more binding, comparable within an allelic series)
binding signal (SIX6 [7]): 8.98 upbm affinity estimate (log intensity, higher = more binding, comparable within an allelic series)
binding signal (SIX6 [8]): 9.07 upbm affinity estimate (log intensity, higher = more binding, comparable within an allelic series)
binding signal (SIX6 [9]): 8.97 upbm affinity estimate (log intensity, higher = more binding, comparable within an allelic series)
binding signal (SIX6 [10]): 8.99 upbm affinity estimate (log intensity, higher = more binding, comparable within an allelic series)
binding signal (SIX6 [11]): 9.01 upbm affinity estimate (log intensity, higher = more binding, comparable within an allelic series)
binding signal (SIX6 [12]): 9.01 upbm affinity estimate (log intensity, higher = more binding, comparable within an allelic series)
binding signal (SIX6 [13]): 8.97 upbm affinity estimate (log intensity, higher = more binding, comparable within an allelic series)

GATCCGGA
binding signal (SIX6 [1]): 10.4 upbm affinity estimate (log intensity, higher = more binding, comparable within an allelic series)
binding signal (SIX6 [2]): 9.71 upbm affinity estimate (log intensity, higher = more binding, comparable within an allelic series)
binding signal (SIX6 [3]): 10.2 upbm affinity estimate (log intensity, higher = more binding, comparable within an allelic series)
binding signal (SIX6 [4]): 9.25 upbm affinity estimate (log intensity, higher = more binding, comparable within an allelic series)
binding signal (SIX6 [7]): 9.87 upbm affinity estimate (log intensity, higher = more binding, comparable within an allelic series)
binding signal (SIX6 [8]): 10.4 upbm affinity estimate (log intensity, higher = more binding, comparable within an allelic series)
binding signal (SIX6 [9]): 10.7 upbm affinity estimate (log intensity, higher = more binding, comparable within an allelic series)
binding signal (SIX6 [10]): 10.3 upbm affinity estimate (log intensity, higher = more binding, comparable within an allelic series)
binding signal (SIX6 [11]): 10.3 upbm affinity estimate (log intensity, higher = more binding, comparable within an allelic series)
binding signal (SIX6 [12]): 10.4 upbm affinity estimate (log intensity, higher = more binding, comparable within an allelic series)
binding signal (SIX6 [13]): 10.2 upbm affinity estimate (log intensity, higher = more binding, comparable within an allelic series)

AGATAGGG
binding signal (SIX6 [1]): 10.1 upbm affinity estimate (log intensity, higher = more binding, comparable within an allelic series)
binding signal (SIX6 [2]): 9.56 upbm affinity estimate (log intensity, higher = more binding, comparable within an allelic series)
binding signal (SIX6 [3]): 10.1 upbm affinity estimate (log intensity, higher = more binding, comparable within an allelic series)
binding signal (SIX6 [4]): 9.33 upbm affinity estimate (log intensity, higher = more binding, comparable within an allelic series)
binding signal (SIX6 [7]): 9.71 upbm affinity estimate (log intensity, higher = more binding, comparable within an allelic series)
binding signal (SIX6 [8]): 10.3 upbm affinity estimate (log intensity, higher = more binding, comparable within an allelic series)
binding signal (SIX6 [9]): 10.4 upbm affinity estimate (log intensity, higher = more binding, comparable within an allelic series)
binding signal (SIX6 [10]): 10.1 upbm affinity estimate (log intensity, higher = more binding, comparable within an allelic series)
binding signal (SIX6 [12]): 10 upbm affinity estimate (log intensity, higher = more binding, comparable within an allelic series)

ATTGATAC
binding signal (SIX6 [1]): 11.4 upbm affinity estimate (log intensity, higher = more binding, comparable within an allelic series)
binding signal (SIX6 [2]): 10.5 upbm affinity estimate (log intensity, higher = more binding, comparable within an allelic series)
binding signal (SIX6 [3]): 11.5 upbm affinity estimate (log intensity, higher = more binding, comparable within an allelic series)
binding signal (SIX6 [4]): 9.95 upbm affinity estimate (log intensity, higher = more binding, comparable within an allelic series)
binding signal (SIX6 [5]): 10.8 upbm affinity estimate (log intensity, higher = more binding, comparable within an allelic series)
binding signal (SIX6 [6]): 11.2 upbm affinity estimate (log intensity, higher = more binding, comparable within an allelic series)
binding signal (SIX6 [7]): 10.5 upbm affinity estimate (log intensity, higher = more binding, comparable within an allelic series)
binding signal (SIX6 [8]): 11.4 upbm affinity estimate (log intensity, higher = more binding, comparable within an allelic series)
binding signal (SIX6 [9]): 11.2 upbm affinity estimate (log intensity, higher = more binding, comparable within an allelic series)
binding signal (SIX6 [10]): 11.4 upbm affinity estimate (log intensity, higher = more binding, comparable within an allelic series)
binding signal (SIX6 [11]): 11.2 upbm affinity estimate (log intensity, higher = more binding, comparable within an allelic series)
binding signal (SIX6 [12]): 11.2 upbm affinity estimate (log intensity, higher = more binding, comparable within an allelic series)
binding signal (SIX6 [13]): 11.2 upbm affinity estimate (log intensity, higher = more binding, comparable within an allelic series)

GGTGTCAC
binding signal (SIX6 [1]): 10.3 upbm affinity estimate (log intensity, higher = more binding, comparable within an allelic series)
binding signal (SIX6 [5]): 9.69 upbm affinity estimate (log intensity, higher = more binding, comparable within an allelic series)
binding signal (SIX6 [8]): 11.1 upbm affinity estimate (log intensity, higher = more binding, comparable within an allelic series)
binding signal (SIX6 [10]): 11.1 upbm affinity estimate (log intensity, higher = more binding, comparable within an allelic series)

CTATACTA
binding signal (SIX6 [1]): 10.2 upbm affinity estimate (log intensity, higher = more binding, comparable within an allelic series)
binding signal (SIX6 [3]): 10.1 upbm affinity estimate (log intensity, higher = more binding, comparable within an allelic series)
binding signal (SIX6 [5]): 10.2 upbm affinity estimate (log intensity, higher = more binding, comparable within an allelic series)
binding signal (SIX6 [8]): 10.2 upbm affinity estimate (log intensity, higher = more binding, comparable within an allelic series)
binding signal (SIX6 [11]): 10.1 upbm affinity estimate (log intensity, higher = more binding, comparable within an allelic series)
binding signal (SIX6 [12]): 10.2 upbm affinity estimate (log intensity, higher = more binding, comparable within an allelic series)
binding signal (SIX6 [13]): 10.1 upbm affinity estimate (log intensity, higher = more binding, comparable within an allelic series)

CATATCAA
binding signal (SIX6 [1]): 11.2 upbm affinity estimate (log intensity, higher = more binding, comparable within an allelic series)
binding signal (SIX6 [3]): 11.1 upbm affinity estimate (log intensity, higher = more binding, comparable within an allelic series)
binding signal (SIX6 [8]): 11.2 upbm affinity estimate (log intensity, higher = more binding, comparable within an allelic series)
binding signal (SIX6 [10]): 11.2 upbm affinity estimate (log intensity, higher = more binding, comparable within an allelic series)
binding signal (SIX6 [11]): 10.9 upbm affinity estimate (log intensity, higher = more binding, comparable within an allelic series)
binding signal (SIX6 [13]): 11 upbm affinity estimate (log intensity, higher = more binding, comparable within an allelic series)

ATTATCCG
binding signal (SIX6 [1]): 10.4 upbm affinity estimate (log intensity, higher = more binding, comparable within an allelic series)
binding signal (SIX6 [3]): 10.3 upbm affinity estimate (log intensity, higher = more binding, comparable within an allelic series)
binding signal (SIX6 [4]): 9.7 upbm affinity estimate (log intensity, higher = more binding, comparable within an allelic series)
binding signal (SIX6 [5]): 10.2 upbm affinity estimate (log intensity, higher = more binding, comparable within an allelic series)
binding signal (SIX6 [6]): 10.3 upbm affinity estimate (log intensity, higher = more binding, comparable within an allelic series)
binding signal (SIX6 [7]): 9.95 upbm affinity estimate (log intensity, higher = more binding, comparable within an allelic series)
binding signal (SIX6 [8]): 10.2 upbm affinity estimate (log intensity, higher = more binding, comparable within an allelic series)
binding signal (SIX6 [9]): 10.4 upbm affinity estimate (log intensity, higher = more binding, comparable within an allelic series)
binding signal (SIX6 [10]): 10.2 upbm affinity estimate (log intensity, higher = more binding, comparable within an allelic series)
binding signal (SIX6 [11]): 10.2 upbm affinity estimate (log intensity, higher = more binding, comparable within an allelic series)
binding signal (SIX6 [12]): 10.3 upbm affinity estimate (log intensity, higher = more binding, comparable within an allelic series)
binding signal (SIX6 [13]): 10.2 upbm affinity estimate (log intensity, higher = more binding, comparable within an allelic series)

GATATACA
binding signal (SIX6 [1]): 11.1 upbm affinity estimate (log intensity, higher = more binding, comparable within an allelic series)
binding signal (SIX6 [5]): 10.9 upbm affinity estimate (log intensity, higher = more binding, comparable within an allelic series)
binding signal (SIX6 [7]): 10.4 upbm affinity estimate (log intensity, higher = more binding, comparable within an allelic series)
binding signal (SIX6 [13]): 10.9 upbm affinity estimate (log intensity, higher = more binding, comparable within an allelic series)

ACTATACG
binding signal (SIX6 [1]): 10 upbm affinity estimate (log intensity, higher = more binding, comparable within an allelic series)
binding signal (SIX6 [3]): 10 upbm affinity estimate (log intensity, higher = more binding, comparable within an allelic series)
binding signal (SIX6 [5]): 10.1 upbm affinity estimate (log intensity, higher = more binding, comparable within an allelic series)
binding signal (SIX6 [8]): 9.95 upbm affinity estimate (log intensity, higher = more binding, comparable within an allelic series)
binding signal (SIX6 [10]): 10 upbm affinity estimate (log intensity, higher = more binding, comparable within an allelic series)
binding signal (SIX6 [11]): 10 upbm affinity estimate (log intensity, higher = more binding, comparable within an allelic series)
binding signal (SIX6 [12]): 10.1 upbm affinity estimate (log intensity, higher = more binding, comparable within an allelic series)
binding signal (SIX6 [13]): 9.99 upbm affinity estimate (log intensity, higher = more binding, comparable within an allelic series)
